For 40 sequences, sensor-assay potency score (higher = more potent) results are on record in the OligoGym collection.
Note: reference of the scale not given here.

The first test concerns the target CHRNE. In words: pooled miR-30 sensor sort-seq; sequence = guide strand. To be noted: shRNA.
TTCACGGCATCCACACAGCAGC: the sensor-assay potency score (higher = more potent) is -0.899.

In turn, TCAAACACGAGCTCGCTCCGTG had a sensor-assay potency score (higher = more potent) of -0.0514.

Take TTCAGTATCAGCTCCTCCGCGC: the sensor-assay potency score (higher = more potent) is -0.412.

In turn, TTTTTCAAAATCAATTTCCTAC had a sensor-assay potency score (higher = more potent) of -0.288.

TTGCTTTCTGTCAGTACTGTAG displayed a sensor-assay potency score (higher = more potent) of -0.702.

Consider TTCCAGCACAATCTCTGGCAGC, for which the sensor-assay potency score (higher = more potent) is -0.813.

TATACCCCCAAAGTCGTCCTTG gave a sensor-assay potency score (higher = more potent) of -0.579.

TTGTTTTCCAGCACAATCTCTG showed a sensor-assay potency score (higher = more potent) of -0.404.

TTGCCGTCGTTGTCTACGGCAA: the sensor-assay potency score (higher = more potent) is -1.16.

TAATCCTGCCAATCGATTCCAA displayed a sensor-assay potency score (higher = more potent) of -0.67.

TAGATGACGTCAGTCTCCCCTG showed a sensor-assay potency score (higher = more potent) of -0.628.

In the case of TAGAAGAGCGGCTTCCGGCGGA, the sensor-assay potency score (higher = more potent) was found to be 0.192.

Take TCTTGTTGATGGTCTTGCCGTC: the sensor-assay potency score (higher = more potent) worked out at 0.0404.

With TGTGTCGATGTCGATCTTGTTG, the sensor-assay potency score (higher = more potent) is -0.832.

The sequence ATCTTGTTGATGGTCTTGCCGT displayed a sensor-assay potency score (higher = more potent) of -1.25.

The sequence TAGGTGACCTCCACTGCGCAGA had a sensor-assay potency score (higher = more potent) of -0.727.

Consider TAGTGGTGAGAGTCTCCTCTTT, for which the sensor-assay potency score (higher = more potent) is -0.541.

The target in the next test is CHST7. The description is as above. Particulars: shRNA.
In the case of TTTTCGTCCAGACACCTGCTGG, the sensor-assay potency score (higher = more potent) was -1.07.

As for TTGGTAGCAAGTCAAGTCCCAG, the sensor-assay potency score (higher = more potent) was -1.13.

The sequence TAGATGTGCTGCTTCTCGCGAG had a sensor-assay potency score (higher = more potent) of -0.296.

With TTACTGGAAACTTCATCTCAAC, the sensor-assay potency score (higher = more potent) is -1.13.

AACAGCAGCGCGAACTTGCAGT gave a sensor-assay potency score (higher = more potent) of -0.918.

As for TAAATATCCACATTGCACTGTC, the sensor-assay potency score (higher = more potent) is 0.728.

Sequence TACAAGTAGAAAACGTCCGGGT registered a sensor-assay potency score (higher = more potent) of 0.0569.

In the case of TCCTTGATGACCACCACCGGGT, the sensor-assay potency score (higher = more potent) was -1.07.

Consider ATACAAGTAGAAAACGTCCGGG, for which the sensor-assay potency score (higher = more potent) was 0.117.

TACCAAATCACATCTCTTCTTT showed a sensor-assay potency score (higher = more potent) of -0.0966.

With TTGGGAACCGAGGAGACTGGTT, the sensor-assay potency score (higher = more potent) was -0.796.

Another test deals with CHSY1. Described as above. To be noted: shRNA.
With TTTATCTTTGGGTTCTTTGTGC, the sensor-assay potency score (higher = more potent) was 0.332.

The sequence TTTCCCACTATAAACAATCTTT registered a sensor-assay potency score (higher = more potent) of -0.597.

TTCTTTGTGCTCACTCTTCGAC yielded a sensor-assay potency score (higher = more potent) of -0.347.

TTAACAATCACAACAGAACATT came in with a sensor-assay potency score (higher = more potent) of -1.42.

The sequence TTGTCTTGGACCATGTTCTGTA gave a sensor-assay potency score (higher = more potent) of 0.134.

In the case of TTTTACTGTAACTTGGATCATT, the sensor-assay potency score (higher = more potent) was -0.393.

For TTGTGCTCACTCTTCGACCCAG, the sensor-assay potency score (higher = more potent) was -0.424.

The sequence TTTTGCTGAAAGTCTGCTGTAA displayed a sensor-assay potency score (higher = more potent) of -0.0624.

Sequence TTGAAGTCAATGATGCGCCCTC showed a sensor-assay potency score (higher = more potent) of -0.291.

As to TTGCTCGACATCGCTGAAGGAA, the sensor-assay potency score (higher = more potent) was -0.494.

TGTATTTGCTCGACATCGCTGA had a sensor-assay potency score (higher = more potent) of 0.246.

TAAATCTCACAAACATGTCGAA registered a sensor-assay potency score (higher = more potent) of -0.309.
